# Measurements published in publication PMC4552634, “A New Set of Chemical Starting Points with Plasmodium falciparum Transmission-Blocking Potential for Antimalarial Drug Discovery” (PLoS ONE, 2015).
# Out of some 13,000 compounds screened, about 3,200 (25%) showed an effect of 50% or more. Some of the results follow.
# System: P. falciparum stage V gametocytes
# Set-up: BacTiter-Glo ATP luminescence viability of purified stage V gametocytes in 384-well plates, per cent inhibition versus DMSO
# Conditions: 48 h, 5 µM; inhibitor
row,Structure (SMILES),% Inhibition [%]
1,CCc1c[nH]c2c(N3CCCS3(=O)=O)cc(C(=O)N[C@@H](Cc3ccccc3)[C@H](O)CNC(C)(C)c3cccc(C(F)(F)F)c3)cc12 [TCMDC-135172],20.21
2,O=C(Nc1ccc(SC(F)(F)F)cc1)Nc1ccnc2ccccc12 [TCMDC-139287],73.37
3,O=C(Nc1cccc(Cl)c1)c1cnc(N2CCN(c3ccncc3)CC2)c(Cl)c1 [TCMDC-134600],12.94
4,CCOC(=O)c1ccc(N=C2SC(=Cc3cc(Br)ccc3O)C(=O)N2C)cc1 [TCMDC-125656],2.309
5,NS(=O)(=O)c1cccc(Nc2nccc(-c3c(-c4cccc(NC(=O)c5c(F)cccc5F)c4)nn4ccccc34)n2)c1 [TCMDC-135780],-65.73
6,Cc1ccc2[nH]c3c(NCCN(C)C)ncnc3c2c1 [TCMDC-124581],-20.4
7,O=C(/C=C/c1ccc(Cl)c(Cl)c1)NCCCCCN1C2CCC1CC(c1c[nH]c3ccccc13)C2 (stereo not drawn) [TCMDC-139239],-9.344
8,O=C1NC(c2ccc(N3CCCCCC3)cc2)Nc2ccccc21 (stereo not drawn) [TCMDC-125058],38.08
9,NC(N)=Nc1nc(-c2cccc(NC(=O)CCCCCCCON3C(N)=NC(N)=NC34CCCCC4)c2)cs1 [TCMDC-140420],-29.14
10,COc1cc(NC(=O)c2sc(-c3ccc(Cl)cc3)cc2NC(=O)CN2CCCC2)ccc1OCCN1CCCC1 [TCMDC-135381],-9.57
11,O=C(NCCCCN1CCC(c2ccc(OC(F)(F)F)cc2)CC1)c1ccc(NC(=O)c2ccc(Cl)cc2)cc1 [TCMDC-138327],35.48
12,CC1CCN(Cc2c(O)ccc3c(=O)c(-c4nc5ccccc5s4)c(N)oc23)CC1 [TCMDC-124313],12.71
13,CC(C)(C)Oc1ccc(CC2NC3(C(=O)N(Cc4ccc(C(C)(C)C)cc4)c4ccccc43)C3C(=O)N(c4ccc(Br)cc4)C(=O)C23)cc1 (stereo not drawn) [TCMDC-139774],1.203
14,CN1CCN(CC(=O)Nc2cccc(-c3ccc(-c4nc5ccc(F)cc5[nH]4)cc3)c2)CC1 [TCMDC-136978],78.56
15,CN(Cc1ccc(-c2ccc(C(F)(F)F)cc2)cc1)C(=O)Cn1c(CCc2cccc(F)c2F)nc(=O)c2ccc(N3CCN(CCN4CCCCC4)CC3)nc21 [TCMDC-136511],109.8
16,COc1ccc(CN(C)CCOc2ccc(NC(=O)c3cccc4c(=O)c5cc(SC)ccc5[nH]c34)cc2)cc1OC [TCMDC-131956],28.02
17,CCc1ccc(-c2nc3cc(NC(=O)c4ccc([N+](=O)[O-])o4)ccc3o2)cc1 [TCMDC-123924],1.176
18,COC(=O)c1ccc(CC(C)NCC(O)c2cccc(C(F)(F)F)c2)cc1F (stereo not drawn) [TCMDC-131519],6.156
19,Cc1cccc(NC(=O)c2cnc(N3CCN(c4ccncc4)CC3)c(Cl)c2)c1 [TCMDC-134625],39.85
20,CNCCCNc1ccnc2cc(Cl)ccc12 [TCMDC-125233],36.92
21,COCC(=O)N(Cc1ccccc1-c1ccc(CNCCc2ccccc2)cc1)C1CCN(Cc2ccccc2)CC1 [TCMDC-140534],105.6

row,Structure (SMILES),% Inhibition [%]
1,CC1CN(c2cccc3c2nc(-c2cncc(C#N)c2)n3CCNCc2ccccc2)CC(C)O1 (stereo not drawn) [TCMDC-133411],66.36
2,Cc1ccc(NC(=O)N2CCCN(CCCCCNC(=O)/C=C/c3ccc(Cl)c(Cl)c3)CC2)cc1C [TCMDC-135747],-47.01
3,Cc1nc(-c2cccc(Nc3nccc(NCC(O)c4ccc(C(F)(F)F)cc4)n3)c2)cs1 (stereo not drawn) [TCMDC-136591],22.87
4,CCOc1c(OC)ccc2c1CCN(CCN1CCC(NC(=O)c3ccc(-c4cccc(C(F)(F)F)c4C(F)(F)F)cc3)CC1)C2 [TCMDC-135432],-45.25
5,O=C(CCCCCNC(=O)c1ccc(O)c(-c2ccc(Cl)c(Cl)c2)c1)NCCN1CCCCC1 [TCMDC-140856],8.201
6,NC(=O)c1cccc(CNC(=O)NC[C@H]2CN(Cc3ccc(Cl)c(Cl)c3)CCO2)c1 [TCMDC-138745],31.93
7,COc1ccc2nc(C)cc(NN=Cc3cccc(F)c3)c2c1 [TCMDC-142084],32.42
8,COc1ccc2c(NN=Cc3ccncc3)cc(C)nc2c1 [TCMDC-142038],85.05
9,O=C(NCCCN1CCCC1=O)NCc1ccccc1 [TCMDC-123844],3.062
10,Cc1ccc(Nc2nccc(NCC(O)c3cccc(C(F)(F)F)c3)n2)cc1 (stereo not drawn) [TCMDC-136583],-0.2999
11,CO/C(=C\C=C\c1cc2cc(Cl)c(Cl)cc2[nH]1)C(=O)NC1CC(C)N(C)C(C)C1 (stereo not drawn) [TCMDC-139085],-67.29
12,O=C(NCCCCN1CCN(c2nsc3ccccc23)CC1)c1ccccc1C(=O)NCCCCN1CCN(c2nsc3ccccc23)CC1 [TCMDC-137241],54.48
13,CS(=O)(=O)Cc1ccc(Nc2nccc(-c3c(-c4cccc(NC(=O)c5c(F)cccc5F)c4)nn4ncccc34)n2)cc1 [TCMDC-135681],52.9
14,CC(C)C[C@H](NC(=O)c1cc2ccccc2s1)C(=O)N[C@H]1CCN(Cc2ccc(OC[C@@H]3CCCN3C)c(Cl)c2)C1 [TCMDC-140292],28.24
15,O=C(c1ccc([N+](=O)[O-])o1)N1CCC(c2cn(Cc3cccc(F)c3)c3ccccc23)CC1 [TCMDC-124804],44.33
16,CC(=O)N(Cc1ccccc1-c1ccc(CNCCc2ccccc2)cc1)C1CCN(Cc2ccccc2)CC1 [TCMDC-140525],102.9
17,CC(C)C[C@H](NC(=O)c1ccc(OCCN2CCOCC2)cc1)C(=O)NC(/C=N/N1CCCC1=O)C(C)C (stereo partly drawn) [TCMDC-136276],20.05
18,O=C(Nc1cccc(-c2ccc(CN3CCNCC3)cc2)c1)c1cccc(Cl)c1 [TCMDC-132640],-31.19
19,O=C(/C=C/c1ccc(Cl)c(Cl)c1)NCCCCCN1CCC(c2c[nH]c3c(-c4ccccc4)cccc23)CC1 [TCMDC-139399],108
20,CCOC(=O)N1CCC(NC(=O)c2ccc(C(C)(C)C)cc2OC)CC1 [TCMDC-139314],15.99
21,CCOC(=O)C1=C(C)NC2=C(C(=O)CCC2)C1c1cn(Cc2ccc(Cl)cc2Cl)nc1-c1ccccc1 (stereo not drawn) [TCMDC-125393],-36.58
